PubChem BioAssay

system: PRMT1 (protein arginine N-methyltransferase 1); experiment: PRMT1 binders on small-molecule microarrays, primary screen, biochemical, small-molecule microarray, 635 nm fluorescence (AID 1088); conditions: small-molecule microarray binding, higher = more signal;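 further: binding of Prmt1 protein to compounds spotted on small-molecule microarray slides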

Q: Which composite z-score does the source give for `COc1ccc([Si](C)(C)[C@H]2[C@H](CC(=O)N3CCC[C@H]3CO)O[C@@]3(C(=O)N(Cc4cccc(N5C(=O)COc6ccccc65)c4)c4ccccc43)[C@@H]2C)cc1` here?
A: 1.41

Q: Which composite z-score does the source give for `CC(=O)OC[C@H]1O[C@H](C#CCCCc2ccccc2)C=C[C@@H]1OC(C)=O` here?
A: 0.351

Q: Which composite z-score does the source give for `CC(C)[C@H](NC(=O)OC(C)(C)C)[C@@H](O)CC(=O)OC(C)(C)C` here?
A: -1.84

Q: `COCCCNC(=O)[C@]1(CCC(=O)OC(C)(C)C)N=C(c2ccc(OCCCO)cc2)O[C@@H]1c1ccccc1N=[N+]=[N-]` was tested. Which composite z-score did it give?
A: 1.54

Q: For `C[C@@H]1C=CCC(=O)OC[C@H](C)C(=O)N[C@@H](C)C(=O)OC1`, which composite z-score is on record?
A: 0.552

Q: `COC(=O)[C@@]1(Cc2ccc(F)cc2)[C@H]2c3cc(C(=O)N(C)C)n(Cc4ccc(OC)c(OC)c4)c3C[C@H]2CN1C(=O)c1ccccc1` was tested. Which composite z-score did it give?
A: -1.32

Q: `CCCCCN1CC=CC23O[C@@H]4C=CCOC(=O)[C@@H]4[C@H]2C(=O)N(CCCCCCO)[C@@H]3C1=O` (stereo not given in full) was tested. Which composite z-score did it give?
A: -0.0856

Q: `COc1ccc(O[C@H]2C=C[C@@H](c3ccccc3)O[C@@H]2COC(=O)CCC(C)=NO[C@H](C)c2cn([C@@H]3COC[C@H]3O)nn2)cc1` was tested. Which composite z-score did it give?
A: 1.53

Q: How did the composite z-score turn out when `C#C[C@@H]1Oc2ccccc2S(=O)(=O)N2CCC[C@H]12` was run?
A: -1.07

Q: With `CC(C)(C)OC(=O)CC[C@]1(C(N)=O)COC(c2ccc(OCCCO)cc2)=N1` as the molecule, how does the composite z-score read?
A: 1.09

Q: With `COc1ccc(O[C@H]2C=C[C@@H](c3ccccc3)O[C@@H]2COC(=O)CCC(C)=NOC[C@@H](C)[C@H](OCc2ccccc2)C(C)C)cc1` as the molecule, how does the composite z-score read?
A: -0.548

Q: `Cc1ccc(F)cc1S(=O)(=O)N[C@@H]1CCN(Cc2ccc(CC(C)C)cc2)C1` was tested. Which composite z-score did it give?
A: 0.446

Q: With `CCc1cc2c(nc1CC)CCN(CCC(C)=NOC(C)CN1CCCc3nc(C)c(C)cc31)C2` (stereo not given) as the molecule, how does the composite z-score read?
A: 1.37

Q: `Cc1ccc(S(=O)(=O)N[C@@H]2COC(=O)[C@H](C)COC(=O)CC=C[C@H]2C)cc1` was tested. Which composite z-score did it give?
A: -0.365

Q: With `O=C1C[C@@H](O)[C@@H](O)[C@@H]2[C@@H]3C(=O)N(Cc4ccc5c(c4)OCO5)C(=O)[C@@H]3CC[C@@H]12` as the molecule, how does the composite z-score read?
A: 0.555

Q: `CN1C(=O)[C@@]2(CCC(=O)OC(C)(C)C)N=C(c3ccc(OCCCO)cc3)O[C@H]2c2ccccc21` was tested. Which composite z-score did it give?
A: 1.54

Q: `COCCOC(=O)N1C(=O)[C@@]2(c3cc(C#CC4(O)CCCCCC4)ccc31)[C@H](C(=O)N1CCN(c3ncccn3)CC1)[C@H]1C(=O)O[C@H](c3ccccc3)[C@H](c3ccccc3)N1[C@@H]2c1ccc(OCCO)cc1` was tested. Which composite z-score did it give?
A: 1.53

Q: `CCOC(=O)[C@H](CC(C)C)NC(=O)CCC1CC(OC(=O)NCc2cccc3ccccc23)CC2(CCCC(COC(=O)NCCc3ccccc3OC)O2)O1` (stereo not given in full) was tested. Which composite z-score did it give?
A: 1.28

Q: With `COC(=O)[C@H](C)NC(=O)CCC1CC(OC(=O)NCc2cccc3ccccc23)CC2(CCCC(COC(=O)NCCc3ccc(Cl)cc3)O2)O1` (stereo not given in full) as the molecule, how does the composite z-score read?
A: 1.27

Q: `O[C@@H](Cc1ccccc1)[C@H]1C2C=CCCC(c3ccccc3)=C2CN1Cc1cccc(Cl)c1` (stereo not given in full) was tested. Which composite z-score did it give?
A: 1.44

Q: For `O=C1[C@H]2[C@H]3[C@H](O)[C@H](O)CC(=NO[C@@H]4O[C@H](CO)[C@@H](O)[C@H](O)[C@H]4O)[C@@H]3CC[C@H]2C(=O)N1Cc1ccccc1`, which composite z-score is on record?
A: 0.346

Q: With `COCCOC(=O)N1C(=O)[C@@]2(c3cc(C#CCNC(N)=O)ccc31)[C@H](c1ccccc1OCCO)N1[C@H](c3ccccc3)[C@H](c3ccccc3)OC(=O)[C@H]1[C@@H]2C(=O)N1CCN(c2ncccn2)CC1` as the molecule, how does the composite z-score read?
A: 1.44

Q: How did the composite z-score turn out when `O=C1[C@H]2[C@H]3[C@H](O)[C@H](O)CC(=NO[C@@H]4O[C@H](CO)[C@@H](O)[C@H](O)[C@H]4O)[C@H]3CC[C@H]2C(=O)N1Cc1ccccc1` was run?
A: 1.46

Q: With `CC(C)(C)N1C(=O)[C@H]2[C@H]3[C@H](O)[C@H](O)CC(=NO[C@@H]4O[C@H](CO)[C@@H](O)[C@H](O)[C@H]4O)[C@@H]3CC[C@H]2C1=O` as the molecule, how does the composite z-score read?
A: 1.49

Q: `O=C1[C@H]2[C@H]3[C@H](O)[C@H](O)CC(=NO[C@@H]4O[C@H](CO)[C@@H](O)[C@H](O)[C@H]4O)[C@H]3CC[C@H]2C(=O)N1C1CCCCC1` was tested. Which composite z-score did it give?
A: 1.55

Q: Which composite z-score does the source give for `CC[C@@H](c1ccccc1)n1c(=O)n2n(c1=O)[C@H]1[C@H](O)[C@@H]3O[C@@H]3C(=NOCC(C)C)[C@H]1CC2` here?
A: -0.179

Q: `CCCC[C@@H](O)C1=C(C)C[C@H]2C(=O)N(Cc3ccccc3)C(=O)[C@H]2[C@H]1CO` was tested. Which composite z-score did it give?
A: 0.18

Q: With `CC(C)=C1C(=O)C(c2ccccc2)=C2CN3C(=O)N(CCc4ccccc4)C(=O)[C@]3(Cc3ccc(F)cc3)[C@H]21` as the molecule, how does the composite z-score read?
A: 1.11

Q: Which composite z-score does the source give for `N#Cc1ccc(NN2C(C(O)c3cc(C(F)(F)F)cc(C(F)(F)F)c3)C=CC3C(=O)N(c4ccccc4)C(=O)C32)cc1` (stereo not given) here?
A: 1.34

Q: `[N-]=[N+]=NCc1ccccc1[C@@H]1OC(c2ccc(OCCCO)cc2)=N[C@]1(Cc1ccccc1)C(=O)N1CCOCC1` was tested. Which composite z-score did it give?
A: 1.53

Q: `CC(CCN1CCCCc2nc(C)c(C)cc21)=NOC(C)CN1CCCCc2nc(C)c(C)cc21` (stereo not given) was tested. Which composite z-score did it give?
A: 1.52

Q: With `O=C(NN=C1C[C@@H](O)[C@@H](O)[C@@H]2[C@@H]3C(=O)N(c4cccc(Oc5ccccc5)c4)C(=O)[C@@H]3CC[C@H]12)OCc1ccccc1` as the molecule, how does the composite z-score read?
A: -0.425

Q: How did the composite z-score turn out when `CCOC(=O)CCN1C(=O)[C@H]2[C@H]3[C@H](O)[C@H](O)CC(=O)[C@H]3CC[C@H]2C1=O` was run?
A: 0.0774

Q: `O=C1O[C@@H](c2ccccc2)[C@@H](c2ccccc2)N2[C@@H](c3ccc(OCCO)cc3)[C@]3(C(=O)Nc4ccc(C#CCCO)cc43)[C@@H](C(=O)N3CCCCCCC3)[C@H]12` was tested. Which composite z-score did it give?
A: 1.54

Q: How did the composite z-score turn out when `c1ccc(C2NCCc3c2[nH]c2ccccc32)cc1` (stereo not given) was run?
A: -0.339
